The text below walks through data of PubChem BioAssay (Tox21).

Records with an inconclusive call do not appear. Entries that show only a call come without a potency. Values without a mark were called inactive. Active and inactive are the calls of the source. Calls follow the shape of the dose curve; as a rule, active = well fitted curve in the direction sought with a large enough effect in the repeat runs; inconclusive = weak or mixed curves; inactive = no such curve, though single readings can be large; an effect the other way counts as inactive or inconclusive.

The first experiment is described as follows: qHTS assay to identify small molecule antagonists of the retinoic acid receptor (RAR) signaling pathway (AID 1159552; also: nearly all actives have a fitted effect of over 50% in size). To be noted: C3RL4 RARE luciferase reporter, retinol-stimulated, 6 h; series mostly up to 92.4 µM. In short, it runs like this: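 Using a RARE-driven luciferase construct in C3RL4 cells, retinol at 1 uM final provided the agonist stimulus while compounds were co-applied. After 6 hours at 37 C, luminescence was recorded to flag inhibitors of retinol signaling.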
As for `CCC(C)O` (centres undefined), the Potency result was “inactive”.
Same read-out and setting: to `C[N+](C)(C)CCOC(=O)CCC(=O)OCC[N+](C)(C)C` belongs “inactive”; to `CCOC(=O)C1=C[C@]2(CC)CCCN3CCc4c(n1c1ccccc41)[C@@H]32`, “inactive”.
On the same count and under the same terms, to `O=C1c2ccccc2S(=O)(=O)N1CCCCN1CCN(c2ncccn2)CC1` belongs “inactive”; to `CC(C)(C)Cl`, “inactive”; to `C=C(C)C(=O)OCC`, “inactive”.
On to `C#CCN(C)CCCOc1ccc(Cl)cc1Cl`, for which the Potency result was “inactive”.
As to `c1ccc(-c2ccccn2)nc1`, the Potency entry was “inactive”.
The same measure, in the same setting: the entry for `O=C1OC(=O)C2C3C=CC(C3)C12` (centres undefined) is “inactive”; for `CCCCCCc1ccc(-c2ccc(C#N)cc2)cc1` it is “inactive”.
With `COC(C)OC`, the Potency entry was “inactive”.
Same read-out and setting: the entry for `CCCCOC(=O)CCCCCCCC(=O)OCCCC` is “inactive”.
On the same count and under the same terms, the entry for `CCCCC` is “inactive”.
For `CN(C)c1ccc(/C=C/c2ccc([N+](=O)[O-])cc2)cc1`, the activity, negative = inhibition was 84.6% [at 8.39 µM].
For the compound `CC1CCC(=O)C1=O` (centres undefined), the Potency result was “inactive”.
Same read-out and setting: the entry for `CCCCCCCCO[C@@H]1O[C@H](CO)[C@@H](O)[C@H](O)[C@H]1O` is “inactive”; for `C=C(C)C(=O)OCCO` it is “inactive”.
With `NC(N)=NCCC[C@H](N)C(=O)O`, the activity, negative = inhibition is 5.45% [at 8.39 µM].
For `Cc1[nH]c(C)c(Cl)c(=O)c1Cl`, the activity, negative = inhibition is 3.44% [at 19 µM].
On to `COc1cc2nc(N3CCN(C(=O)C4COc5ccccc5O4)CC3)nc(N)c2cc1OC` (centres undefined), for which the Potency result was “inactive”.
As to `C[C@@H]1C[C@H]2[C@@H]3CCC4=CC(=O)C=C[C@]4(C)[C@@]3(F)[C@@H](O)C[C@]2(C)[C@@]1(O)C(=O)COC(=O)c1ccncc1`, the Potency entry was “inactive”.
On the same count and under the same terms, the entry for `CCCCCCOC(=O)NC(=N)c1ccc(NCc2nc3cc(C(=O)N(CCC(=O)OCC)c4ccccn4)ccc3n2C)cc1` is “inactive”; for `Nc1cc(C(=O)O)c(O)c(S(=O)(=O)O)c1` it is “inactive”; for `CCOC(=O)C(F)(F)F` it is “inactive”.
For the compound `Nc1ccc([N+](=O)[O-])c(C(F)(F)F)c1`, the Potency result was “inactive”.
For the compound `NCC(=O)O`, the activity, negative = inhibition is 0.472% [at 19 µM].
For the compound `COCC(C)OC(C)=O` (centres undefined), the Potency entry is “inactive”.

The nature of a further experiment: qHTS assay to identify small molecule agonists of the retinoic acid receptor (RAR) signaling pathway (AID 1159553). Also: potency is read from the fitted curve at half-maximal effect. To be noted: C3RL4 RARE luciferase reporter, agonist, 6 h; series mostly up to 73.3 µM. In short, it runs like this:
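6 hr compound exposure (DMSO vehicle) of overnight-plated C3RL4 RARE-luc cells at 37 C; luminescence quantified after 30 min RT with luciferase reagent.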
On the technique in general: qHTS replaces the single test concentration by a dilution series.
Consider `CCC(C)O` (centres undefined), for which the Potency entry is “inactive”.
The same measure, in the same setting: to `C[N+](C)(C)CCOC(=O)CCC(=O)OCC[N+](C)(C)C` belongs “inactive”; to `CCOC(=O)C1=C[C@]2(CC)CCCN3CCc4c(n1c1ccccc41)[C@@H]32`, “inactive”; to `O=C1c2ccccc2S(=O)(=O)N1CCCCN1CCN(c2ncccn2)CC1`, “inactive”.
The same measure, in the same setting: the entry for `CC(C)(C)Cl` is “inactive”; for `C=C(C)C(=O)OCC` it is “inactive”; for `O=S(c1cc(Cl)cc(Cl)c1O)c1cc(Cl)cc(Cl)c1O` it is “inactive”.
For the compound `O=C1OC(=O)C2C3C=CC(C3)C12` (centres undefined), the Potency entry is “inactive”.
Same read-out and setting: to `CCCCCCc1ccc(-c2ccc(C#N)cc2)cc1` belongs “inactive”.
In the case of `COC(C)OC`, the Potency entry is “inactive”.
Turning to `CCCCCCCC/C=C\CCCCCCCC(=O)OCC`, the Potency result is “inactive”.
Take `CCCCOC(=O)CCCCCCCC(=O)OCCCC`: the Potency entry was “inactive”.
On the same count and under the same terms, the entry for `COc1cccc(N(C)C(=S)Oc2ccc3c(c2)CCCC3)n1` is “inactive”.
The same measure, in the same setting: to `CCCCC` belongs “inactive”.
In the case of `Cc1ncc(CO)c(C=O)c1O`, the Potency result is “inactive”.
On the same count and under the same terms, the figure for `CN(C)c1ccc(/C=C/c2ccc([N+](=O)[O-])cc2)cc1` is 219 nM (active); for `CC1CCC(=O)C1=O` (centres undefined) it is “inactive”; for `CCCCCCCCO[C@@H]1O[C@H](CO)[C@@H](O)[C@H](O)[C@H]1O` it is “inactive”.
On the same count and under the same terms, the entry for `CC[N+](C)(CC)CCOC(=O)C(O)(c1ccccc1)C1CCCCC1` (centres undefined) is “inactive”; for `C=C(C)C(=O)OCCO` it is “inactive”.
Regarding `NC(N)=NCCC[C@H](N)C(=O)O`, the activation is 0.0873% [at 8.36 µM].
With `Cc1[nH]c(C)c(Cl)c(=O)c1Cl`, the Potency result was “inactive”.
Same read-out and setting: the entry for `COc1cc2nc(N3CCN(C(=O)C4COc5ccccc5O4)CC3)nc(N)c2cc1OC` (centres undefined) is “inactive”; for `CC(COCCO)OCCO` (centres undefined) it is “inactive”; for `C[C@@H]1C[C@H]2[C@@H]3CCC4=CC(=O)C=C[C@]4(C)[C@@]3(F)[C@@H](O)C[C@]2(C)[C@@]1(O)C(=O)COC(=O)c1ccncc1` it is “inactive”.
The same measure, in the same setting: to `CCCCCCOC(=O)NC(=N)c1ccc(NCc2nc3cc(C(=O)N(CCC(=O)OCC)c4ccccn4)ccc3n2C)cc1` belongs “inactive”.
Same read-out and setting: to `Nc1cc(C(=O)O)c(O)c(S(=O)(=O)O)c1` belongs “inactive”.
Regarding `CCOC(=O)C(F)(F)F`, the Potency result is “inactive”.
On the same count and under the same terms, the entry for `Cc1ccc(C(C)OC(=O)C2(C)CCC(C(=O)O)C2(C)C)cc1` (centres undefined) is “inactive”; for `Nc1ccc([N+](=O)[O-])c(C(F)(F)F)c1` it is “inactive”; for `NCC(=O)O` it is “inactive”.
The same measure, in the same setting: the entry for `COCC(C)OC(C)=O` (centres undefined) is “inactive”.

The next experiment is described as follows: qHTS assay to identify small molecule antagonists of the estrogen related receptor (ERR) signaling pathway - cell viability counter screen (AID 1224818). Conditions: ERR reporter cell line viability counter screen; series mostly up to 46.1 µM. The method, boiled down:
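Compounds dissolved in DMSO were applied to ERR cells seeded at 2,000 per well 6 h earlier. Cell viability followed 17.5 h later via 30-min CellTiter-Fluor fluorescence.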
As for `C[N+](C)(C)CCOC(=O)CCC(=O)OCC[N+](C)(C)C`, the compound was called inactive.
On the same count and under the same terms, the entry for `CCOC(=O)C1=C[C@]2(CC)CCCN3CCc4c(n1c1ccccc41)[C@@H]32` is “inactive”.
Still for that read-out and setting: to `C#CCN(C)CCCOc1ccc(Cl)cc1Cl` belongs “inactive”; to `c1ccc(-c2ccccn2)nc1`, “inactive”.
Same read-out and setting: the entry for `NC(N)=NCCC[C@H](N)C(=O)O` is “inactive”.

The next experiment is described as follows: qHTS assay to identify small molecule antagonists of the estrogen related receptor signaling pathway with the pleiotropic PPARgamma coactivator (PGC) cell viability counter screen (AID 1224822). To be noted: ERR/PGC reporter cell line viability counter screen; series mostly up to 46.1 µM. In short, it runs like this: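 Counter screen for cell viability: PGC/ERR cells, 6 h pre-incubation after plating, 17.5 h compound exposure at 37 C, fluorescence from CellTiter-Fluor after 30 min.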
In the case of `C[N+](C)(C)CCOC(=O)CCC(=O)OCC[N+](C)(C)C`, the compound was classed as inactive.
Still for that read-out and setting: the entry for `CCOC(=O)C1=C[C@]2(CC)CCCN3CCc4c(n1c1ccccc41)[C@@H]32` is “inactive”; for `C#CCN(C)CCCOc1ccc(Cl)cc1Cl` it is “inactive”; for `c1ccc(-c2ccccn2)nc1` it is “inactive”.
Still for that read-out and setting: the entry for `NC(N)=NCCC[C@H](N)C(=O)O` is “inactive”.
